# Results from PubChem BioAssay (Tox21).
# Values joined by “and” are separate entries in the source; they are usually repeats but may differ in a detail not shown here. Equal entries are not always repeated. A number with no mark means an inactive call. Results filed as inconclusive are left out. Where a call stands in place of a potency, no number is given. Active and inactive are the calls of the source. Unless noted, calls follow the shape of the dose curve; as a rule, active = well fitted curve in the direction sought with a large enough effect in the repeat runs; inconclusive = weak or mixed curves; inactive = no such curve, though single readings can be large; an effect the other way counts as inactive or inconclusive.
# Columns and labels:
# [1] = qHTS assay to identify small molecule agonists of the hypoxia (HIF-1) signaling pathway - cell viability counter screen (AID 1224844; calls by dose curve; also: nearly all actives have a fitted effect of over 50% in size; also: potency is read from the fitted curve at half-maximal effect)
# Outline: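 Luminescent ATP content (CellTiter-Glo, 30 min, room temperature) served as the viability measure in HRE-bla ME-180 cells exposed to compounds for 17 hrs in low-serum medium (0.5% dialyzed FBS).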
# [2] = qHTS assay to identify small molecule agonists of the hypoxia (HIF-1) signaling pathway (AID 1224846; active = well fitted activation curve with a large enough effect in the signal ratio in the repeat runs, not every such curve was filed as active; the % refers to the signal ratio)
# Outline: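 Measured by blue/green FRET after loading CCF4-AM: beta-lactamase expressed from a hypoxia response element in ME-180 cells. Test agents were delivered in DMSO and left 17 hrs; cells had been plated 5 hrs earlier in low-serum (0.5% dialyzed FBS) medium.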
# [3] = qHTS assay to identify small molecule antagonists of the estrogen related receptor (ERR) signaling pathway from Tox21 library (AID 1224848); also: nearly all actives have a fitted effect of over 50% in size; also: potency is read from the fitted curve at half-maximal effect
# Outline: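 Luminescent reporter read-out (ONE-Glo) from NTP's ERR cell line after 18 h treatment at 37 C with DMSO-dissolved Tox21 compounds; cells pre-plated 6 h beforehand at 2,000 per well.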
# [4] = qHTS assay to identify small molecule agonists of the estrogen related receptor (ERR) signaling pathway from Tox21 library (AID 1224849; calls by dose curve; also: nearly all actives have a fitted effect of over 15% in size); details: ERR reporter cell line, ONE-Glo luciferase, 18 h
# Outline: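 We plated ERR reporter cells, waited 6 h, added compounds in DMSO by pin tool and incubated them 18 h at 37 C. ONE-Glo was then added and luminescence read after 30 min.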
# [5] = qHTS RealTime-Glo MT Cell Viability Assay in HepG2 cells - 24 hour (AID 1224867); also: nearly all actives have a fitted effect of over 50% in size; also: potency is read from the fitted curve at half-maximal effect
# Outline: (§1)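 HepG2 suspension premixed with RealTime-Glo reagents is plated at 600 cells per well and left 5 h at 37 C/5% CO2. Compounds in DMSO then go in, and bioluminescence reflecting viable cell number is recorded over 40 h.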
# [6] = qHTS RealTime-Glo MT Cell Viability Assay in HEK293 cells - 32 hour (AID 1224868); also: nearly all actives have a fitted effect of over 50% in size; also: potency is read from the fitted curve at half-maximal effect
# Outline: (§2)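 Reads taken at 0, 8, 16, 24, 32 and 40 h from the same wells. HEK293 cells (600/well) carried RealTime-Glo reagents from seeding, with compound added after a 5 h settle at 37 C.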
# [7] = A CellTox Green Cytotoxicity Assay to monitor cytotoxicity in HEK293 cells - 0 hour (AID 1224869); also: nearly all actives have a fitted effect of over 50% in size
# Outline: (§3)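 Each value comes from one timepoint of a single continuous run in which HEK293 cells with CellTox Green were exposed to compound for up to 40 h at 37 C, dye fluorescence rising with cell death.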
# [8] = qHTS RealTime-Glo MT Cell Viability Assay in HepG2 cells - 40 hour (AID 1224870); also: nearly all actives have a fitted effect of over 50% in size; also: potency is read from the fitted curve at half-maximal effect
# Outline: (§4)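 HepG2 cells (600/well) mixed with RealTime-Glo MT reagent, settled 5 h at 37 C/5% CO2 before compound addition. Nonlytic NanoLuc luminescence from viable-cell prosubstrate reduction read repeatedly during 40 h treatment at 37 C.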
# [9] = qHTS RealTime-Glo MT Cell Viability Assay in HEK293 cells - 16 hour (AID 1224872); also: nearly all actives have a fitted effect of over 50% in size; also: potency is read from the fitted curve at half-maximal effect
# Outline: as §2
# [10] = qHTS RealTime-Glo MT Cell Viability Assay in HEK293 cells - 40 hour (AID 1224874); details: RealTime-Glo luminescence; max response: active compounds read low; also: nearly all actives have a fitted effect of over 50% in size; also: potency is read from the fitted curve at half-maximal effect
# Outline: (§5)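 qHTS format; HEK293 cells with NanoLuc/prosubstrate reagent, 37 C/5% CO2 for 5 h pre-dosing; compounds 23 nL in DMSO; luminescence at each time point reflects viable cells.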
# [11] = qHTS RealTime-Glo MT Cell Viability Assay in HepG2 cells - 32 hour (AID 1224877); also: nearly all actives have a fitted effect of over 55% in size; also: potency is read from the fitted curve at half-maximal effect
# Outline: as §1
# [12] = A CellTox Green Cytotoxicity Assay to monitor cytotoxicity in HepG2 cells - 24 hour (AID 1224878); also: nearly all actives have a fitted effect of over 45% in size; also: potency is read from the fitted curve at half-maximal effect
# Outline: (§6)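 Continuous culture of HepG2 cells with a membrane-impermeant DNA dye; rising fluorescence marks dead cells. Compound exposure lasted up to 40 h at 37 C, with reads every 8 h from 0 h.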
# [13] = A CellTox Green Cytotoxicity Assay to monitor cytotoxicity in HepG2 cells - 40 hour (AID 1224879); also: nearly all actives have a fitted effect of over 40% in size; also: potency is read from the fitted curve at half-maximal effect
# Outline: as §6
# [14] = qHTS RealTime-Glo MT Cell Viability Assay in HEK293 cells - 0 hour (AID 1224880); also: top concentration of the series differs between compounds; nearly all actives have a fitted effect of over 45% in size
# Outline: as §5
# [15] = qHTS assay to identify small molecule agonists of H2AX - cell viability counter screen (AID 1224847; calls by dose curve; also: nearly all actives have a fitted effect of over 30% in size; also: potency is read from the fitted curve at half-maximal effect)
# Outline: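 For this counter screen, overnight-attached CHO-K1 cells received test compounds (15 concentrations, 0.76% DMSO final); 3 hr later at 37C, CellTiter-Glo reagent was added and luminescence recorded after 30 min at room temperature.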
# [16] = A CellTox Green Cytotoxicity Assay to monitor cytotoxicity in HEK293 cells - 40 hour (AID 1224871); also: nearly all actives have a fitted effect of over 45% in size; also: potency is read from the fitted curve at half-maximal effect
# Outline: as §3
# [17] = qHTS RealTime-Glo MT Cell Viability Assay in HepG2 cells - 8 hour (AID 1224873); also: nearly all actives have a fitted effect of over 55% in size; also: potency is read from the fitted curve at half-maximal effect
# Outline: as §4
# [18] = A CellTox Green Cytotoxicity Assay to monitor cytotoxicity in HEK293 cells - 24 hour (AID 1224875); also: nearly all actives have a fitted effect of over 45% in size; also: potency is read from the fitted curve at half-maximal effect
# Outline: as §3
# [19] = A CellTox Green Cytotoxicity Assay to monitor cytotoxicity in HepG2 cells - 16 hour (AID 1224876); also: nearly all actives have a fitted effect of over 45% in size; also: potency is read from the fitted curve at half-maximal effect
# Outline: as §6
smiles,measurement,setting,value
CCOC(=O)c1ccc(C2CCC(NC[C@H](O)COc3ccc(O)c(NS(C)(=O)=O)c3)CC2)cc1 (stereo partly drawn),Potency,[1],inactive
same,Potency,[2],inactive
same,Potency,[3],56.4 µM (active)
same,"activity change, positive = activation",[4]; at 92.4 µM (top of the series),-46.8%
same,Potency,[5],45.2 µM (active)
same,Potency,[6],20.2 µM (active)
same,Potency,[7],inactive
same,Potency,[8],50.7 µM (active)
same,Potency,[9],20.2 µM (active)
same,Potency,[10],20.2 µM (active)
same,Potency,[11],45.2 µM (active)
same,Potency,[12],50.7 µM (active)
same,Potency,[13],45.2 µM (active)
same,Potency,[14],inactive
CC(C)=CCNc1ncnc2c1ncn2[C@@H]1O[C@H](CO)[C@@H](O)[C@H]1O,Potency,[1],8.49 µM (active)
same,Potency,[15],1.96 µM (active)
same,Potency,[3],10.6 µM (active)
same,"activity change, positive = activation",[4]; at 42.5 µM (top of the series),-51%
same,Potency,[5],inactive
same,Potency,[7],inactive
same,Potency,[8],inactive
same,Potency,[16],inactive
same,Potency,[9],inactive
same,Potency,[17],inactive
same,Potency,[18],inactive
same,Potency,[11],inactive
same,Potency,[14],inactive
COc1ccc2cc1Oc1ccc(cc1)C[C@H]1c3c(cc4c(c3Oc3cc5c(cc3OC)CCN(C)[C@@H]5C2)OCO4)CCN1C,Potency,[1],inactive
same,Potency,[3],29.8 µM (active)
same,"activity change, positive = activation",[4]; at 42.5 µM (top of the series),-56.4%
same,Potency,[6],5.35 µM (active)
same,Potency,[7],inactive
same,Potency,[8],23.9 µM (active)
same,Potency,[10],6.74 µM (active)
same,Potency,[19],19 µM (active)
same,Potency,[11],23.9 µM (active)
same,Potency,[12],23.9 µM (active)
same,Potency,[14],inactive
CN1CCC[C@@H]1CCO[C@](C)(c1ccccc1)c1ccc(Cl)cc1,Potency,[1],21.3 µM (active)
same,"activity change, positive = activation",[4]; at 42.5 µM (top of the series),-35.9%
same,Potency,[5],23.9 µM (active)
same,Potency,[6],19 µM (active)
same,Potency,[7],inactive
same,Potency,[8],23.9 µM (active)
same,Potency,[16],26.8 µM (active)
same,Potency,[9],19 µM (active)
same,Potency,[10],16.9 µM (active)
same,Potency,[18],26.8 µM (active)
same,Potency,[19],21.3 µM (active)
same,Potency,[11],23.9 µM (active)
same,Potency,[12],21.3 µM (active)
same,Potency,[13],21.3 µM (active)
CC(C)NC[C@@H](O)COc1ccc(CC(N)=O)cc1,Potency,[1],inactive
same,Potency,[15],inactive
same,Potency,[5],inactive
same,Potency,[6],inactive
same,Potency,[7],inactive
same,Potency,[9],inactive
same,Potency,[17],inactive
same,max response,[10],-0.295%
same,Potency,[18],inactive
same,Potency,[19],inactive
same,Potency,[11],inactive
same,Potency,[12],inactive
same,Potency,[13],inactive
same,Potency,[14],inactive
OCCN1CCN(CCCN2c3ccccc3Sc3ccc(C(F)(F)F)cc32)CC1,Potency,[1],19 µM (active)
same,"activity change, positive = activation",[4]; at 42.5 µM (top of the series),-32%
same,Potency,[5],26.8 µM (active)
same,Potency,[6],23.9 µM (active)
same,Potency,[7],inactive
same,Potency,[10],23.9 µM (active)
same,Potency,[12],26.8 µM (active)
same,Potency,[13],26.8 µM (active)
O=C(O)c1cc(N=Nc2ccc([N+](=O)[O-])cc2)ccc1O,Potency,[1],inactive
same,Potency,[15],inactive
same,Potency,[3],inactive
same,"activity change, positive = activation",[4]; at 92.4 µM (top of the series),93.2% (active)
same,Potency,[5],inactive
same,Potency,[6],inactive
same,Potency,[7],inactive
same,Potency,[16],inactive
same,Potency,[9],inactive
same,Potency,[17],inactive
same,max response,[10],-17%
same,Potency,[18],inactive
same,Potency,[11],inactive
same,Potency,[12],inactive
same,Potency,[13],inactive
CN(C)c1ccc(C(=C2C=CC(=[N+](C)C)C=C2)c2ccc(N(C)C)cc2)cc1,Potency,[1],19.4 µM (active) and 54.9 µM (active)
same,Potency,[15],3.17 µM (active) and 12.7 µM (active) and 13.9 µM (active)
same,Potency,[5],24.4 µM (active) and 24.5 µM (active) and 10.7 µM (active)
same,Potency,[6],2.74 µM (active) and 6.92 µM (active) and 2.39 µM (active)
same,Potency,[7],inactive
same,Potency,[8],34.5 µM (active) and 43.6 µM (active) and 26.8 µM (active)
same,Potency,[9],6.88 µM (active) and 19.5 µM (active) and 7.56 µM (active)
same,Potency,[17],19.4 µM (active) and 24.5 µM (active)
same,Potency,[10],1.73 µM (active) and 4.9 µM (active) and 1.69 µM (active)
same,Potency,[18],inactive
same,Potency,[11],30.7 µM (active) and 24.5 µM (active) and 21.3 µM (active)
same,Potency,[12],10.9 µM (active) and 12.3 µM (active) and 19 µM (active)
same,Potency,[13],10.9 µM (active) and 12.3 µM (active) and 21.3 µM (active)
O=C(O)c1cc(O)c2ccccc2c1O,Potency,[1],11 µM (active)
same,Potency,[15],50.5 µM (active)
same,Potency,[3],61.1 µM (active)
same,"activity change, positive = activation",[4]; at 92.4 µM (top of the series),-58.1%
same,Potency,[5],19.5 µM (active)
same,Potency,[6],43.6 µM (active)
same,Potency,[7],inactive
same,Potency,[8],21.9 µM (active)
same,Potency,[16],19.5 µM (active)
same,Potency,[9],38.9 µM (active)
same,Potency,[17],17.4 µM (active)
same,Potency,[10],38.9 µM (active)
same,Potency,[19],43.6 µM (active)
same,Potency,[11],21.9 µM (active)
same,Potency,[12],43.6 µM (active)
same,Potency,[13],24.5 µM (active)
O=S(=O)(O)c1ccc(Nc2nc(Nc3ccc(/C=C/c4ccc(Nc5nc(Nc6ccc(S(=O)(=O)O)cc6)nc(N(CCO)CCO)n5)cc4S(=O)(=O)O)c(S(=O)(=O)O)c3)nc(N(CCO)CCO)n2)cc1,Potency,[1],inactive
same,Potency,[15],inactive
same,Potency,[3],inactive
same,"activity change, positive = activation",[4]; at 42.5 µM (top of the series),7.49%
same,Potency,[5],inactive
same,Potency,[6],inactive
same,Potency,[7],inactive
same,Potency,[8],inactive
same,Potency,[9],inactive
same,Potency,[17],inactive
same,max response,[10],-1.51%
same,Potency,[18],inactive
same,Potency,[19],inactive
same,Potency,[11],inactive
same,Potency,[12],inactive
same,Potency,[13],inactive
Cc1ccc(O)c(N)c1,Potency,[1],39 µM (active)
same,Potency,[15],inactive
same,Potency,[5],inactive
same,Potency,[7],inactive
same,Potency,[8],inactive
same,Potency,[17],inactive
same,Potency,[18],inactive
same,Potency,[19],inactive
same,Potency,[11],inactive
CNC(=O)c1ccccc1Sc1ccc2c(/C=C/c3ccccn3)n[nH]c2c1,Potency,[1],inactive
same,Potency,[2],inactive
same,Potency,[5],inactive
same,Potency,[6],9.52 µM (active)
same,Potency,[7],inactive
same,Potency,[8],inactive
same,Potency,[10],8.49 µM (active)
same,Potency,[19],inactive
same,Potency,[11],inactive
same,Potency,[12],inactive
same,Potency,[13],inactive
Cc1ccc(O)c(O)c1,Potency,[2],inactive
same,Potency,[3],inactive
same,Potency,[5],inactive
same,Potency,[7],inactive
same,Potency,[17],inactive
same,Potency,[19],inactive
same,Potency,[11],inactive
same,Potency,[12],inactive
same,Potency,[14],inactive
